# Laboratory results from PubChem BioAssay AID588397 (National Center for Advancing Translational Sciences (NCATS), 2011).
# The whole screen tested about 1,300 compounds, of which about 1,000 (77%) were called active. About 7% were inconclusive and are not listed. Calls follow the shape of the dose curve; as a rule, active = well fitted inhibition curve with a large enough effect; inconclusive = small, poorly fitted or top-dose-only effect; inactive = no such curve, though single readings can be large or run the other way. The set was probably picked from earlier hits. The list shows a part of the results.
# Experiment: qHTS of small molecules that selectively kill Giardia lamblia: Hit Validation.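 Also: viability measured as ATP content by luminescence so killing lowers signal; trophozoites exposed to compounds for 48 h anaerobically at 37 °C; nearly all actives have a fitted effect of over 65% in size.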
# Details: Giardia lamblia trophozoite viability, dose-response; series mostly up to 38.3 µM
# Outline: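 Giardia lamblia trophozoites (100 cells/well) were incubated with compounds for 48 h at 37 deg C under anaerobic conditions. Viability was read as ATP content by one-step luminescence after 15-30 min at room temperature.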
# Potency is read from the fitted curve at half-maximal effect.
row,Structure (SMILES),Potency
1,FC(F)(F)c1ccc2c(c1)N1CCCC1CN2 (centres undefined),1450 nM (active)
2,COc1cc2c(cc1OC)-c1c(OC)c(OC)cc3ccnc(c13)C2=O,579 nM (active)
3,O=[N+]([O-])c1cncn1CCN1CCOCC1,326 nM (active)
4,O=[N+]([O-])c1cncc([N+](=O)[O-])c1Nc1ccccc1Cl,5160 nM (active)
5,COc1ccc(C(=O)C(C)OC(=O)CNC(=O)c2ccco2)cc1 (centres undefined),20500 nM (active)
6,CC1CCc2c(sc(NC(=O)Cn3cnc([N+](=O)[O-])n3)c2C(N)=O)C1 (centres undefined),18300 nM (active)
7,O=[N+]([O-])c1cccn2cc(-c3ccc(Br)cc3)nc12,729 nM (active)
8,Cc1cccc(N2CCN(C(=S)Nc3ccc4nc(N5CCN(C)CC5)cc(C)c4c3)CC2)c1C,1030 nM (active)
9,CC(NC(=O)COc1cccnc1[N+](=O)[O-])c1ccc(Cl)cc1Cl (centres undefined),3260 nM (active)
10,O=C(Nc1ccccc1)Nc1ncc([N+](=O)[O-])s1,4100 nM (active)
11,O=C1C(c2ccncc2)=C(O)c2ccccc21,9180 nM (active)
12,Cc1ccc(C(=O)Nc2ccc3c(c2)OCCO3)o1,7290 nM (active)
13,O=C(CN1C(=O)c2ccccc2S1(=O)=O)c1ccc2c(c1)OCCO2,2900 nM (active)
14,O=c1c([N+](=O)[O-])cccn1Cc1cccc(Cl)c1,4600 nM (active)
15,N/C(=N\OC(=O)c1ccc(Cl)cc1[N+](=O)[O-])c1ccccn1,8180 nM (active)
16,COc1ccc(-c2coc3cc(O)ccc3c2=O)cc1,1160 nM (active)
17,O=C(CCC(=O)Nc1ccc(Cl)cc1Cl)N/N=C/c1ccc([N+](=O)[O-])o1,818 nM (active)
18,O=C(N/N=C/c1ccc([N+](=O)[O-])s1)c1ccccc1,1630 nM (active)
19,Cc1cc(C)cc(NC(=O)c2ccc([N+](=O)[O-])o2)c1,1030 nM (active)
20,CN(C)/[N+]([O-])=N/Oc1ccc([N+](=O)[O-])cn1,2590 nM (active)

row,Structure (SMILES),Potency
1,CCn1c(=NC(=O)c2cccc(N3C(=O)CCC3=O)c2)sc2c(OC)ccc(OC)c21,2310 nM (active)
2,O=[N+]([O-])c1ccc(/C=N/NC(=S)Nc2ccc(Cl)cc2Cl)s1,3650 nM (active)
3,Cn1c([N+](=O)[O-])cnc1COC(N)=O,1160 nM (active)
4,N/C(=N/OC(=O)c1ccc(Cl)cc1)c1ncc([N+](=O)[O-])s1,1300 nM (active)
5,COc1ccc2c(c1)C1OCCC1C(c1ccco1)N2 (centres undefined),2310 nM (active)
6,O=C(N/N=C/c1ccc([N+](=O)[O-])s1)C(O)c1ccccc1 (centres undefined),2900 nM (active)
7,CC(C)OC(=O)Nc1ccc2c(c1)N(C(=O)N1CCN(C)CC1)c1ccccc1CC2,4100 nM (active)
8,O=C(c1ccco1)N1CCN(c2c([N+](=O)[O-])nn(-c3ccc(Cl)cc3)[n+]2[O-])CC1,918 nM (active)
9,COc1cccc2c1C(CO)N1C(C#N)C3CC(C(=O)O)C(C1C2)N3C (centres undefined),1160 nM (active)
10,O=c1c(-c2ccc(F)cc2)coc2cc(O)ccc12,918 nM (active)
11,CCCCCC(=O)N/N=C/c1ccc([N+](=O)[O-])o1,579 nM (active)
12,COc1ccc(/C(O)=C2/C(=O)C(=O)N(CCCN3CCOCC3)C2c2ccc(N(C)C)cc2)cc1 (centres undefined),inactive
13,O=C1C[C@@H](c2ccc(O[C@@H]3O[C@H](CO)[C@@H](O)[C@H](O)[C@H]3O)cc2)Oc2cc(O)ccc21,inactive
14,O=C(Nc1ncc([N+](=O)[O-])s1)C1CC(=O)N(c2ccc(F)cc2)C1 (centres undefined),1030 nM (active)
15,COc1ccc(Cc2nnc(NC(=O)Nc3ccccc3F)s2)cc1OC,inactive
16,CCOc1ccccc1NS(=O)(=O)c1c[nH]c(C(=O)OC)c1,inactive
17,CC(C)Cn1[nH]c2c3c(ccc2c1=O)C(=O)c1ccccc1C3=O,1450 nM (active)
18,O=C1OC(CN(Cc2ccccc2)Cc2ccccc2)CN1N=Cc1ccc([N+](=O)[O-])o1 (centres undefined),650 nM (active)
19,Cc1ccc(Nc2cc(C)nc3c(C)ccc([N+](=O)[O-])c23)cc1,146 nM (active)
20,O=[N+]([O-])c1ncccc1Oc1nc(-c2cccnc2)nc2ccccc12,2050 nM (active)

row,Structure (SMILES),Potency
1,O=c1[nH]c2cccnc2n1-c1ccc([N+](=O)[O-])cc1,1830 nM (active)
2,N#C/C(=C\c1ccc(O)c([N+](=O)[O-])c1)C(=O)NCc1ccccc1,3260 nM (active)
3,Cc1cc2ncn(/N=C/c3ccc([N+](=O)[O-])s3)c2cc1C,1300 nM (active)
4,CN1C(=O)/C(=C/c2ccc(O)c([N+](=O)[O-])c2)NC1=S,3260 nM (active)
5,Cc1cc(Nc2ccccc2)c2c([N+](=O)[O-])cc(C)c(C)c2n1,259 nM (active)
6,CC(C)CNC(=S)NC(=O)c1csc([N+](=O)[O-])c1,1300 nM (active)
7,Nc1ccc(-c2cnc(-c3ccc(N)cc3)nc2)cc1,4100 nM (active)
8,Cc1ccc(SCCNC(=O)c2ccccc2F)cc1,inactive
9,O=[N+]([O-])c1ccc(N=NN(CCO)CCO)cc1,3260 nM (active)
10,O=C(N=Nc1c(O)[nH]c2ccccc12)c1cccs1,3650 nM (active)
11,COc1ccccc1NC(=O)COc1cccnc1[N+](=O)[O-],6500 nM (active)
12,O=C(CSc1ccc(Cl)cc1)N/N=C/c1ccc([N+](=O)[O-])o1,818 nM (active)
13,CCCC(=O)N1CCN(c2ccc(NC(=O)c3ccc([N+](=O)[O-])o3)cc2)CC1,729 nM (active)
14,Cc1cc(O)ccc1N1C(=O)c2cccc3cc([N+](=O)[O-])cc(c23)C1=O,2900 nM (active)
15,Cc1ccc(NC(=S)N/N=C/c2ccc([N+](=O)[O-])s2)cc1,2310 nM (active)
16,CNN/C(N=Cc1ccc([N+](=O)[O-])s1)=N\S(=O)(=O)c1cc(C)c(Cl)cc1SCc1ccccc1,1030 nM (active)
17,CS/C(Nc1cc(Cl)ccc1Cl)=C(/C#N)C(=O)c1ccco1,5790 nM (active)
18,CCOC(=O)N=Nc1c2ccccc2c2nc3no[nH]c3nc12,365 nM (active)
19,Cc1ccc(C(=O)N/N=C/c2ccc([N+](=O)[O-])s2)cc1,1030 nM (active)
